# Measurements as given in PubChem BioAssay (Tox21).
# Values joined by “and” are separate entries in the source; they are usually repeats but may differ in a detail not shown here. Equal values may be shown once. Results filed as inconclusive are left out. Entries that show only a call come without a potency. More than one record can exist for a structure, and the calls need not agree. Active and inactive are the calls of the source. Unless noted, calls come from the whole dose curve; as a rule, active = well fitted curve in the direction sought with a large enough effect in the repeat runs; inconclusive = weak or mixed curves; inactive = no such curve, though single readings can be large; an effect the other way counts as inactive or inconclusive.
# Experiments:
# [1] = qHTS assay to identify small molecule antagonists of the glucocorticoid receptor (GR) signaling pathway - cell viability counter screen (AID 720693); note: nearly all actives have a fitted effect of over 55% in size; note: potency is the fitted concentration of half-maximal effect
# [2] = qHTS assay for identifying genotoxic compounds that show differential cytotoxicity against isogenic chicken DT40 cell lines with known DNA damage response pathways - wild type cell line (AID 743012); note: nearly all actives have a fitted effect of over 60% in size; note: potency is the fitted concentration of half-maximal effect
# In short: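 Using parental DT40 (300 cells/well), compounds delivered in DMSO incubate 40 h at 37 C/5% CO2. CellTiter-Glo reagent then stands 30 min at room temperature, and luminescence gives cell viability.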
# [3] = qHTS assay for identifying genotoxic compounds that show differential cytotoxicity against isogenic chicken DT40 cell lines with known DNA damage response pathways - Rad54/Ku70 mutant cell line (AID 743015); note: nearly all actives have a fitted effect of over 60% in size; note: potency is the fitted concentration of half-maximal effect
# [4] = qHTS assay to identify small molecule antagonists of the androgen receptor (AR) signaling pathway - cell viability counter screen (AID 743033; note: nearly all actives have a fitted effect of over 45% in size)
# [5] = molecular target: Androgen receptor (Homo sapiens) (UniProt P10275); assay: qHTS assay to identify small molecule antagonists of the androgen receptor (AR) signaling pathway (AID 743035; active = well fitted inhibition curve with a large enough effect in the signal ratio in the repeat runs, not every such curve was filed as active; the % refers to the signal ratio)
# In short: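 Using qHTS, AR-UAS-bla GripTite HEK293 cells received compound, then R1881, and were cultured 16 h at 37C/5% CO2 before a 2 h room-temperature LiveBLAzer B/G FRET substrate step and fluorescence measurement.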
# [6] = molecular target: Androgen receptor (Homo sapiens) (UniProt P10275); assay: qHTS assay to identify small molecule agonists of the androgen receptor (AR) signaling pathway (AID 743036; active = well fitted activation curve with a large enough effect in the signal ratio in the repeat runs, with a control signal flat, not every such curve was filed as active; the % refers to the signal ratio)
# In short: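 Screening used 2,000 AR-bla HEK293 cells per well, treated 16 h at 37C with test compounds in DMSO alongside positive and DMSO-only controls; beta-lactamase activity was then read by LiveBLAzer B/G FRET fluorescence after 2 h at room temperature.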
# [7] = molecular target: Androgen receptor (Homo sapiens) (UniProt P10275); assay: qHTS assay to identify small molecule agonists of the androgen receptor (AR) signaling pathway using the MDA cell line (AID 743040; note: nearly all actives have a fitted effect of over 20% in size)
# In short: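 Luminescence from ONE-Glo, read after 30 min at room temperature, reflects MMTV-driven luciferase in MDA-kb2 cells (AR- and GR-responsive). Treatment lasted 16 h at 37C, 0% CO2.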
# [8] = qHTS assay to identify small molecule antagonists of the androgen receptor (AR) signaling pathway using the MDA cell line - cell viability counter screen (AID 743041; note: nearly all actives have a fitted effect of over 45% in size; note: potency is the fitted concentration of half-maximal effect)
# In short: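 Viability counter screen run alongside the AR antagonist reporter: cells seeded 5 h before compound, R1881 added, 16 h incubation at 37C without CO2, fluorescent CellTiter-Fluor signal quantified.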
# [9] = molecular target: Androgen receptor (Homo sapiens) (UniProt P10275); assay: qHTS assay to identify small molecule antagonists of the androgen receptor (AR) signaling pathway using the MDA cell line (AID 743042; note: nearly all actives have a fitted effect of over 55% in size)
# In short: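 MDA-kb2 cells (human breast carcinoma, stably carrying an MMTV-luciferase reporter responsive to AR and GR) were plated at 3,000 cells/well and preincubated 5 hr at 37C, then given compound plus R1881 agonist for 16 h. ONE-Glo luminescence was read.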
# [10] = qHTS assay to identify small molecule antagonists of the thyroid receptor (TR) signaling pathway (AID 743065); note: nearly all actives have a fitted effect of over 55% in size; note: potency is the fitted concentration of half-maximal effect
# In short: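 GH3.TRE-Luc rat pituitary cells carrying two TR response elements driving luciferase were plated for 4 h, given compound plus 1 nM T3 (final), and incubated 23.5 h at 37 C. ONE-Glo luminescence measured reporter inhibition; CellTiter-Fluor fluorescence tracked cytotoxicity.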
# [11] = system: thyroid hormone receptor (rat, GH3 cells); assay: qHTS assay to identify small molecule agonists of the thyroid receptor (TR) signaling pathway (AID 743066; calls by dose curve; note: potency is the fitted concentration of half-maximal effect)
# [12] = qHTS assay to identify small molecule antagonists of the estrogen receptor alpha (ER-alpha) signaling pathway - cell viability counter screen (AID 743074; calls by dose curve;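 note: HEK293 cells carrying ER-alpha-UAS-bla reporter stimulated with 17beta-estradiol; nearly all actives have a fitted effect of over 45% in size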; note: potency is the fitted concentration of half-maximal effect)
# [13] = qHTS assay to identify small molecule antagonists of the estrogen receptor alpha (ER-alpha) signaling pathway using the BG1 cell line - cell viability counter screen (AID 743081);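 note: compound given together with 17beta-estradiol as the ER stimulus; nearly all actives have a fitted effect of over 45% in size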; note: potency is the fitted concentration of half-maximal effect
# [14] = molecular target: Aromatase (Homo sapiens) (UniProt P11511); assay: qHTS assay to identify aromatase inhibitors (AID 743083); note: nearly all actives have a fitted effect of over 55% in size; note: potency is the fitted concentration of half-maximal effect
# [15] = qHTS assay to identify small molecule antagonists of the thyroid receptor (TR) signaling pathway - cell viability counter screen (AID 743064); note: nearly all actives have a fitted effect of over 50% in size; note: potency is the fitted concentration of half-maximal effect
# In short: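 Viability of T3-stimulated (1 nM final) GH3.TRE-Luc cells is measured by CellTiter-Fluor fluorescence after 23.5 h compound exposure at 37 °C plus 30 min reagent incubation.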
# [16] = molecular target: Estrogen receptor (Homo sapiens) (UniProt P03372); assay: qHTS assay to identify small molecule antagonists of the estrogen receptor alpha (ER-alpha) signaling pathway (AID 743069; active = well fitted curve in the direction sought with a large enough effect in the signal ratio in the repeat runs, not every such curve was filed as active; the % refers to the signal ratio)
# In short: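 Estradiol-stimulated ER-alpha-UAS-bla HEK293 cells, 18 hr compound exposure at 37C. LiveBLAzer B/G substrate, 2 hr RT, fluorescence read.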
# [17] = molecular target: Estrogen receptor (Homo sapiens) (UniProt P03372); assay: qHTS assay to identify small molecule agonists of the estrogen receptor alpha (ER-alpha) signaling pathway (AID 743075; calls by dose curve;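 note: HEK293 GripTite cells with ER-alpha and UAS-driven beta-lactamase reporter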)
# [18] = molecular target: Estrogen receptor (Homo sapiens) (UniProt P03372); assay: qHTS assay to identify small molecule agonists of the estrogen receptor alpha (ER-alpha) signaling pathway using the BG1 cell line (AID 743079); note: nearly all actives have a fitted effect of over 20% in size; note: potency is the fitted concentration of half-maximal effect
# [19] = qHTS assay to identify small molecule antagonists of the estrogen receptor alpha (ER-alpha) signaling pathway using the BG1 cell line (AID 743080; calls by dose curve;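 note: BG1 cells stimulated with 17beta-estradiol alongside compound; nearly all actives have a fitted effect of over 25% in size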; note: potency is the fitted concentration of half-maximal effect)
# In short: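 BG1Luc4E2, endogenous ER-alpha, 4xERE-luc; 5 d charcoal-stripped FBS, phenol red free; 24 h plating; cpd + 17beta-estradiol 21.5 h, 37 C/5% CO2; CellTiter-Fluor viability 30 min, then ONE-Glo luciferase 30 min RT.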
# [20] = qHTS assay for identifying genotoxic compounds that show differential cytotoxicity against isogenic chicken DT40 cell lines with known DNA damage response pathways - Rev3 mutant cell line (AID 743014); note: nearly all actives have a fitted effect of over 55% in size; note: potency is the fitted concentration of half-maximal effect
# Sequence of Aromatase (Homo sapiens) (P11511 whole entry, looked up): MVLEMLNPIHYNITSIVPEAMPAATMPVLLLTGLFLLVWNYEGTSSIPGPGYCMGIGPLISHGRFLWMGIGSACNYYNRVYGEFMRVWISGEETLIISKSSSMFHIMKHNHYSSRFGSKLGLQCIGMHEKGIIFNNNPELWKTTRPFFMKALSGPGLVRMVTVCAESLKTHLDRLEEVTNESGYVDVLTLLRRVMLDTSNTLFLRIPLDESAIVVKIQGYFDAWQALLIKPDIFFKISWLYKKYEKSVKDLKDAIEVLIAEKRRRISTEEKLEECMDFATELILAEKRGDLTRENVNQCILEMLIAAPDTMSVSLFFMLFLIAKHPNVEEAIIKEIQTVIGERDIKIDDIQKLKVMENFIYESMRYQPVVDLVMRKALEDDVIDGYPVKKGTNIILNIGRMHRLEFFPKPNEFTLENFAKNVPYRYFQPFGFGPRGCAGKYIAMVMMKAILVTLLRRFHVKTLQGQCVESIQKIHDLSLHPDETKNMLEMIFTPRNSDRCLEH
# Sequence of Estrogen receptor (Homo sapiens) (P03372 whole entry, looked up): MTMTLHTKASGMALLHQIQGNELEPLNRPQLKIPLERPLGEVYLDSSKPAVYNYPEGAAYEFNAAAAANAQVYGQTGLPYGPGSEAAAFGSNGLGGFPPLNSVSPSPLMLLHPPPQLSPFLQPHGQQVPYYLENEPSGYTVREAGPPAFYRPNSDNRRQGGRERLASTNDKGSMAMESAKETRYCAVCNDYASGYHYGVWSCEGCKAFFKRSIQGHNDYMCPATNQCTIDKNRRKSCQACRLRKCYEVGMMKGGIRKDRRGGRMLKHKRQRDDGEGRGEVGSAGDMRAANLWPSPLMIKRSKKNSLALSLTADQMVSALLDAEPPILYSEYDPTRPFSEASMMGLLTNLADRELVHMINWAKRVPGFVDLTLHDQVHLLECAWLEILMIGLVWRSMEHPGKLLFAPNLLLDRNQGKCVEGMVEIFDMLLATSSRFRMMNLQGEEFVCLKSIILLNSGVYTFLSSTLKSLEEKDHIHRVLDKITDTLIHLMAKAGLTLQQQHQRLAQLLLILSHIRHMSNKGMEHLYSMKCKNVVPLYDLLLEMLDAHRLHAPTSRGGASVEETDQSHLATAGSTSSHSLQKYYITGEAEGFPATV
# Sequence of Androgen receptor (Homo sapiens) (P10275 whole entry, looked up): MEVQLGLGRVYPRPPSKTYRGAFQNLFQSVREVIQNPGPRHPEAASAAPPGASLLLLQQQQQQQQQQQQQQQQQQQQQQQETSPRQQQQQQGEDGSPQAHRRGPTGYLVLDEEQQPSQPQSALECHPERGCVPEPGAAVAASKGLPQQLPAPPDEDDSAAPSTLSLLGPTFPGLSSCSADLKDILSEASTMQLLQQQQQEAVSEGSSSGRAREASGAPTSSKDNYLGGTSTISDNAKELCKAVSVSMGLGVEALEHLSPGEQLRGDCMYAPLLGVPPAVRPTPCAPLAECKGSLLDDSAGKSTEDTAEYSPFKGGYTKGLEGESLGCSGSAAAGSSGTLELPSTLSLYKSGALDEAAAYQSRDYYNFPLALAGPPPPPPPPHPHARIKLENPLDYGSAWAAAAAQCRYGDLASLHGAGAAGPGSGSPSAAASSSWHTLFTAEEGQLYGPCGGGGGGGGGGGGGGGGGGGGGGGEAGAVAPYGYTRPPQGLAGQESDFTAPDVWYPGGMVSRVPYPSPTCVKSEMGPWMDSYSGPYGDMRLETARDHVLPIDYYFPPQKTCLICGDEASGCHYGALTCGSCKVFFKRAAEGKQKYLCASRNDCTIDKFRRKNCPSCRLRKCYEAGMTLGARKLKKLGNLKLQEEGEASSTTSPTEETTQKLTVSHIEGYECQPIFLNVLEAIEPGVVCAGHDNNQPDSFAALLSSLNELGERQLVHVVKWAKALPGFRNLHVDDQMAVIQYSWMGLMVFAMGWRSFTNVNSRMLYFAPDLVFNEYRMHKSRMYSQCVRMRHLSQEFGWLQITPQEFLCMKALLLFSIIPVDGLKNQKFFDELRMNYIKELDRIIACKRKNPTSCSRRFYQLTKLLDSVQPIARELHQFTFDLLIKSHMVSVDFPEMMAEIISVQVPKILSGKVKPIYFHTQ
Compound,Potency [1],Potency [2],Potency [3],Potency [4],Potency [5],Potency [6],Potency [7],Potency [8],Potency [9],Potency [10],Potency [11],Potency [12],Potency [13],Potency [14],Potency [15],Potency [16],Potency [17],Potency [18],Potency [19],Potency [20]
C[C@@H]1O[C@@H]1P(=O)(O)O,inactive,inactive,inactive,inactive,inactive,inactive,inactive,inactive,inactive,inactive,inactive,inactive,inactive,inactive,,,,,,
Nc1cc(Cl)c(NC2=NCCN2)c(Cl)c1,inactive,inactive,inactive,inactive,,,,inactive,,inactive,inactive,inactive,inactive,inactive,inactive,inactive,inactive,inactive,inactive,
CCCCCN=C(N)N/N=C/c1c[nH]c2ccc(OC)cc12,inactive,inactive,,inactive,,,,inactive,,inactive,inactive,inactive,inactive,inactive,inactive,,,,,inactive
CSCC[C@H](NC(=O)[C@H](Cc1ccc(OS(=O)(=O)O)cc1)NC(=O)[C@@H](N)CC(=O)O)C(=O)NCC(=O)N[C@@H](Cc1c[nH]c2ccccc12)C(=O)N[C@@H](CCSC)C(=O)N[C@@H](CC(=O)O)C(=O)N[C@@H](Cc1ccccc1)C(N)=O,inactive,inactive,inactive,,,,,inactive,,inactive,inactive and 11.9 µM (active),inactive,inactive,inactive,inactive,,,,,inactive
COc1cc([C@@H]2c3cc4c(cc3[C@@H](O[C@@H]3O[C@@H]5CO[C@@H](C)O[C@H]5[C@H](O)[C@H]3O)[C@H]3COC(=O)[C@H]23)OCO4)cc(OC)c1O,inactive,531 nM (active) and 340 nM (active),53.1 nM (active) and 15.2 nM (active),,,,,inactive,,9.44 µM (active) and 3.4 µM (active),inactive,inactive,inactive,inactive,4.28 µM (active),,,,,473 nM (active) and 107 nM (active)
CCCCC[C@H](O)/C=C/[C@@H]1[C@@H](C/C=C\CCCC(=O)O)[C@@H](O)C[C@H]1O,inactive,inactive,inactive,,,,,inactive,,,,inactive,inactive,inactive,inactive,,,29.8 µM (active),,inactive
NS(=O)(=O)c1cc(Cl)c(Cl)c(S(N)(=O)=O)c1,inactive,inactive,inactive,,,,,inactive,,inactive,inactive,inactive,inactive,inactive,inactive,,,,,inactive
CCN1\C(=C/C=C/C=C/c2sc3ccccc3[n+]2CC)Sc2ccccc21,23.9 µM (active) and 21.3 µM (active),133 nM (active) and 298 nM (active),168 nM (active) and 335 nM (active),,,,,1.68 µM (active) and 5.96 µM (active),,,,67.4 nM (active) and 1.69 µM (active),11.9 µM (active),5.96 µM (active) and 10.6 µM (active),,,inactive,,1.88 µM (active),237 nM (active) and 841 nM (active)
CC[C@H]1OC(=O)C[C@@H](O)[C@H](C)[C@@H](O[C@@H]2O[C@H](C)[C@@H](O[C@H]3C[C@@](C)(O)[C@@H](O)[C@H](C)O3)[C@H](N(C)C)[C@H]2O)[C@@H](CC=O)C[C@@H](C)C(=O)/C=C/C(C)=C/[C@@H]1CO[C@@H]1O[C@H](C)[C@@H](O)[C@@H](OC)[C@H]1OC,inactive,inactive,,inactive,,,,inactive,,inactive,inactive,inactive,inactive,inactive,inactive,inactive,inactive,inactive,16.8 µM (active) and inactive,inactive
C/C(=C\C(=O)OCCCCCCCCC(=O)O)C[C@@H]1OC[C@H](C[C@@H]2O[C@H]2[C@@H](C)[C@H](C)O)[C@@H](O)[C@H]1O,inactive,1.5 µM (active),2.37 µM (active),,,,,inactive,,inactive,inactive,inactive,inactive,inactive,inactive,inactive,inactive,inactive,inactive,1.5 µM (active)
O=C1OC(=O)c2cc(-c3ccc4c(c3)C(=O)OC4=O)ccc21,inactive,17.2 µM (active),54.5 µM (active),,,,,inactive,,inactive,inactive,,inactive,inactive,,inactive,inactive,inactive,inactive,54.5 µM (active)
